# HepG2 tox-1: HepG2 cytotoxicity, counter-screen for TGF-b inhibitors; AID 588856; 410,000 tested, 0.76% active; Potency, µM (titrated, usually from 46.1 µM), inactives show at the top dose activity change, negative = cytotoxicity, usual class: cytotoxic; HepG2 CAGA-GFP viability, ATP luminescence, 18 h; further: potency means the concentration at half of the fitted maximal effect
#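 CellTiter-Glo luminescence gave cytotoxicity after 18 hours at 37 degrees C. The cells were HepG2 CAGA-GFP in 1% FBS DMEM, stimulated with 500 pg/mL TGF-beta after compound addition. %Activity was normalised to no-cell wells (complete cell-killing) and DMSO (no toxicity), and curves were fitted and classified.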
# DRD3 antagonist: antagonists of human D3 dopamine receptor | D3R cells, DiscoveRx beta-arrestin luminescence, antagonist mode; hits give low values | 360,000 tested, 2.5% active | max response, negative = inhibition, % | AID 652054; in the data active means max response below about -50%; inconclusive means no clear call, values can overlap the other calls; further: on the % scale 0 is the no-effect control and ±100 the full control effect
# Target sequence (P35462 whole entry, looked up): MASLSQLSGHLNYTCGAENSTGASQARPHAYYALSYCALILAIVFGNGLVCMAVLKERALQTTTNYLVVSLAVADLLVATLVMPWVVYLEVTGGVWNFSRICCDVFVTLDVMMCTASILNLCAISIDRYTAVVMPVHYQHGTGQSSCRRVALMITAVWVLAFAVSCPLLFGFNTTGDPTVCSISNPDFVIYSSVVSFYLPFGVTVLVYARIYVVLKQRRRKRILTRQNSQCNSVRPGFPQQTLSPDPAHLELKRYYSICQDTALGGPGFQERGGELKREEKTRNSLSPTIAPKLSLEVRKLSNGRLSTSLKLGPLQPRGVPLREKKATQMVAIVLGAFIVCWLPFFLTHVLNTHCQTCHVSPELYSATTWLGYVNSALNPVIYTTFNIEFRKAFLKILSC
#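 Cells expressing the human receptor were seeded at 1500 cells/well, incubated overnight at 37 degrees C in 5% CO2, then exposed to library compounds with dopamine controls for 90 minutes at 37 degrees C before luminescent detection.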
# ATXN viability: cell viability loss in ATXN counter-screen; 400,000 tested, 0.49% active; Potency, µM (highest dose often 56.7 µM), hits mostly cytotoxic; S2 cells (HEK-293 line with an ATXN2-luciferase reporter) viability, CellTiter-Fluor protease fluorescence, 24 h; further: potency means the concentration at half of the fitted maximal effect; nearly all actives have a fitted effect of over 40% in size
# DRD3 agonist: D3 dopamine receptor (human) agonism | P35462 | D3R DiscoveRx beta-arrestin cells, luminescence, 90 min | max activation, % | 410,000 tested, 0.58% active | AID 652048; in the data active means max activation above about 30%; further: 0% is about no effect
#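 Cells at 1500/well, incubated overnight, then treated with pinned compounds (dopamine as control) for 90 min at 37 degrees C. DiscoveRx reagent added for 30 - 60 minutes at room temperature; luminescence read.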
# TGFb SMAD3 inh: blocks TGF-b signaling; Potency, µM (doses to about 46.1 µM), inactives show at the top dose activity, negative = inhibition, usual class: inhibitors; HepG2 CAGA-GFP TGF-b/SMAD3 reporter, GFP fluorescence, 18 h; TGF-beta stimulated, 500 pg/mL final; 410,000 tested, 1.2% active; further: potency means the concentration at half of the fitted maximal effect; on the % scale 0 is the no-effect control and ±100 the full control effect; nearly all actives have a fitted effect of over 65% in size
#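 Using HEPG2 CAGA-GFP reporter cells at 1000 cells/well, we pinned test compounds, stimulated with recombinant TGF-beta (500 pg/mL final) and measured total well GFP after 18 h.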
# ATXN2 expr inh: ATXN2 expression inhibition; Potency, µM (highest dose often 57 µM), for the others: at the highest dose activity change, negative = inhibition, usual class: inhibitors; AID 1745845; HEK-293 ATXN2-luciferase reporter, luminescence, 24 h; 360,000 tested, 0.72% active; further: potency means the concentration at half of the fitted maximal effect; on the % scale 0 is the no-effect control and ±100 the full control effect; nearly all actives have a fitted effect of over 55% in size
#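 qHTS (up to 57 uM final) was run with 24 h compound exposure of reporter cells at 37 °C. Each well was multiplexed: SteadyGlo luminescence measured ATXN2-luciferase expression after a fluorogenic Gly-Phe-AFC viability readout (25 uM final).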
# TGFb CAGA inh: TGF-b pathway inhibition, cherry-pick retest | 1,600 tested, 63% active | AID 720534 | Potency, µM (top dose mostly 46.1 µM), for inactives: at the top dose activity, negative = inhibition, most hits filed as inhibitors | shares compounds with TGFb SMAD3 inh | HepG2 CAGA-GFP TGF-b reporter, GFP fluorescence, 18 h; cells stimulated with TGF-beta, 500 pg/mL; further: potency means the concentration at half of the fitted maximal effect; on the % scale 0 is the no-effect control and ±100 the full control effect; nearly all actives have a fitted effect of over 65% in size
# HepG2 tox-2: toxic to HepG2 cells in TGF-b counterscreen; shares compounds with TGFb SMAD3 inh; HepG2 CAGA-GFP viability, ATP luminescence, 18 h; cells stimulated with TGF-beta, 500 pg/mL; Potency, µM (doses to about 46.1 µM), for inactives: top-dose activity, negative = cytotoxicity, hits mostly inhibitors; 1,600 tested, 27% active; further: potency means the concentration at half of the fitted maximal effect; on the % scale 0 is the no-effect control and ±100 the full control effect; nearly all actives have a fitted effect of over 70% in size
# TGFb CCL64 inh: TGF-b inhibition, CCL64 orthogonal assay | shares compounds with TGFb SMAD3 inh | CCL64 CAGA-GFP reporter, TGF-b stimulated, GFP fluorescence, 18 h | Potency, µM (titrated, usually from 46.1 µM), inactives show top-dose activity, negative = inhibition, most hits filed as inhibitors | 1,600 tested, 41% active | AID 720536; further: potency means the concentration at half of the fitted maximal effect; nearly all actives have a fitted effect of over 65% in size
# COP TGFb inh: TGF-b inhibition validated with COP promoter. shares compounds with TGFb SMAD3 inh. HepG2 COP-GFP TGF-b reporter, GFP fluorescence, 18 h; cells stimulated by added recombinant TGF-beta. Potency, µM (series often up to 46.1 µM), without a hit: at the highest dose activity, negative = inhibition, hits mostly inhibitors. 1,600 tested, 3% active; further: potency means the concentration at half of the fitted maximal effect; nearly all actives have a fitted effect of over 70% in size
# * = called active by the depositor; i = inactive; ? = inconclusive; . = no result shown. Shown are actives, neighbours in structure and some others; about 4.8% of the full set was active somewhere. Unless noted, the call rests on the fitted dose curve; in most records, active means well fitted curve in the direction sought with a large enough effect; inconclusive means small, poorly fitted or top-dose-only effect, or another doubt; inactive means no such curve, though single readings can be large; an effect the other way counts as inactive or inconclusive.
SMILES,HepG2 tox-1,DRD3 antagonist,ATXN viability,DRD3 agonist,TGFb SMAD3 inh,ATXN2 expr inh,TGFb CAGA inh,HepG2 tox-2,TGFb CCL64 inh,COP TGFb inh
COc1ccc(-n2nnnc2C(c2ccccc2OC(F)(F)F)N2CCC(n3c(=O)[nH]c4ccccc43)CC2)cc1 (configuration not stated),-6%,53,?,15,11µM*,?,5.8µM*,?,?,66%
C=CCN1CC[C@]23CCCC[C@H]2[C@H]1Cc1ccc(O)cc13,.,.,i,-19,.,-2%,.,.,.,.
CCC(=O)OC1(c2cccc(C)c2)CC(C)N(C)CC1C (configuration not stated),6%,9,i,-14,14%,-12%,.,.,.,.
CS(=N)(=O)CC[C@@H](N)C(=O)O (some centres not stated),.,.,i,.,.,.,.,.,.,.
Cc1cc(C)n(-c2ccc(NN=C(C#N)C#N)cc2)n1,-78%,0,?,0,?,.,.,.,.,.
CC(=O)Nc1ccc(S(=O)(=O)N(C)CCOCc2ccccc2)cc1,6%,7,i,-4,2%,-4%,.,.,.,.
COc1ccccc1CC(=O)N1CCN(CCc2ccccc2)CC1,-1%,-15,i,-11,1%,-11%,.,.,.,.
c1ccc2c(CN3CCCCCCC3)c[nH]c2c1,-26%,-2,?,-5,?,-10%,21µM*,23µM*,8.2µM*,-4%
COc1ccc(CC2NCC(O)C2OC(C)=O)cc1 (configuration not stated),7%,4,?,-2,0.11µM*,0.011µM*,0.1µM*,0.37µM*,0.082µM*,-23%
COc1ccc(-n2nnnc2C(CCc2ccccc2)N2CCC(n3c(=O)[nH]c4ccccc43)CC2)cc1 (configuration not stated),-20%,94,10µM*,19,11µM*,?,?,-28%,?,8%
O=P(Nc1cccc(F)c1)(Oc1ccccc1F)Oc1ccccc1F,-47%,37,i,5,?,-30%,.,.,.,.
O=C1NCN(c2ccccc2)C12CCN(C(c1cc3ccccc3o1)c1nnnn1C1CCCCC1)CC2 (configuration not stated),-111%,37,?,11,10µM*,?,18µM*,?,23µM*,?
CCOC(=O)c1c(C)n(Cc2ccccc2)c2ccc(OCC(O)Cn3nc(C)cc3C)cc12 (configuration not stated),-10%,14,?,0,14µM*,-18%,21µM*,?,15µM*,40%

# From PubChem
